Screening data: PubChem, several laboratories
A3G deaminase: inhibitors of human APOBEC3G DNA deaminase; Q9HC16; actives 0.28% (n = 330,000); AID 493012; recombinant A3G, ssDNA deamination FAM/TAMRA fluorescence; inhibition, % at 20 µM;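 active = inhibition of at least 40% at 20 µM, with no more than 30% in the related APOBEC3A deaminase screen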;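 also: plate controls were DMSO wells with A3G for no effect and wells lacking A3G enzyme for full effect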
Target sequence (Q9HC16 whole entry, looked up): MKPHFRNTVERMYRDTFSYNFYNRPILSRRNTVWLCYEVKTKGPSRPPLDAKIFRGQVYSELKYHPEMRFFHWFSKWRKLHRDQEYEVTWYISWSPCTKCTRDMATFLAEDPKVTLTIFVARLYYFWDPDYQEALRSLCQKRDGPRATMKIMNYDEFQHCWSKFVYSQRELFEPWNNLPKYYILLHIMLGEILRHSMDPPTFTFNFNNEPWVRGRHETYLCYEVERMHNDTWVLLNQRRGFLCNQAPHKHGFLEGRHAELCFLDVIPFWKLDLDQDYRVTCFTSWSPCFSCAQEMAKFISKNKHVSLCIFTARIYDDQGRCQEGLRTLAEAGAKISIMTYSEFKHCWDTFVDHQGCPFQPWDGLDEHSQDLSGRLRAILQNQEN
NRP1-CendR mod: NRP-1/CendR interaction modulation; O14786; FAM-RPARPAR peptide binding to NRP-1, fluorescence polarization; inhibition, % at 25 µM; actives 0.85% (n = 360,000); AID 602438;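 active = inhibition or corrected inhibition above about 18%, plus a signal ratio from 0.5 to 1.5, limit read from the data, passing the limit was not always enough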
APOBEC3A inh: blocks human APOBEC3A ssDNA deamination; recombinant A3A, FAM/TAMRA ssDNA deamination fluorescence; inhibition, % at 20 µM; actives 0.41% (n = 330,000); P31941;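 active = at least 40% inhibition at 20 µM here, with at most 30% in a related deaminase screen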;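 also: plate controls were A3A with DMSO for no effect and wells lacking A3A enzyme for full effect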
PfM18AAP inh: blocks P. falciparum M18 aspartyl aminopeptidase. AID 1822. recombinant PfM18AAP, H-Glu-NHMec fluorogenic cleavage. actives 1.2% (n = 290,000). inhibition, % at 7.35 µM;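 active = inhibition above the campaign mean inhibition over all tested compounds plus 3 SD, cut at about 28% in these data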;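 also: 0% = plate median of test compound wells and 100% = 2 mM ZnCl2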
Yeast superoxide: yeast age-related superoxide inhibition as caloric restriction mimetic | S. cerevisiae aged cells, superoxide DHE fluorescence; hits give low values | superoxide response (% of plate mean), % at 10 µM | actives 0.18% (n = 330,000);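 active = superoxide response under a set limit, about three screen SD below normal, cut at about 65% in these data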;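 also: yeast aged for seven days with compound at 30 °C before DHE staining; 100% = average MFI of all compound-treated wells on the plate with controls excluded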
ALR inh: human ALR oxidase inhibition via reduced H2O2; P55789; inhibition, % (no concentration beside the values); purified ALR, DTT oxidation, H2O2 HRP-luminol luminescence; actives 3.8% (n = 290,000);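 active = mean replicate inhibition above about 79%, with every replicate also reaching it, limit read from the data; inconclusive = only one of the two criteria met; inactive = mean below limit and not every replicate reaching it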
Target sequence (P55789 whole entry, looked up): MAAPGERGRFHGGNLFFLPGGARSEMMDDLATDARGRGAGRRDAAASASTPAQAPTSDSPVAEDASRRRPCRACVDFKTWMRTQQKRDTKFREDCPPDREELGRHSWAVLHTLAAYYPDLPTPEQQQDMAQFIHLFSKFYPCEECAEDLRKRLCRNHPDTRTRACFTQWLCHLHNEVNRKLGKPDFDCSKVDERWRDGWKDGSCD
The depositor's hits bear a star; u = inconclusive; x = not tested or not shown. Rows were chosen to be rich in hits. Some 5.2% of all compounds tested hit in one or more screens of this group.

SMILES | A3G deaminase | NRP1-CendR mod | APOBEC3A inh | PfM18AAP inh | Yeast superoxide | ALR inh
NCC(O)c1cc(O)c(O)cc1F (stereo unspecified) | 6.2 | 4.7 | -2.3 | x | 107.4 | 82.5*
COc1ccc2c(c1OC)C(=O)OC2c1c(O)n(C2CCCCC2)c(=O)[nH]c1=O (stereo unspecified) | -3.1 | -22.1 | 3.0 | 0.4 | 87.4 | 95.8*
COC(=O)C1=C(c2ccc(OC(F)(F)F)cc2)C[C@@H]2CC[C@H]1N2C(=O)N1CCC(C)CC1 | -7.0 | 28.7* | 2.4 | x | 77.5 | -2.2
Cc1oc(-c2ccccc2F)nc1CS(=O)CC(=O)N1CCC2(CC1)OCCO2 (stereo unspecified) | -2.9 | -1.7 | -1.8 | 0.3 | 103.8 | 98.9*
COc1ccc(C(O)C(C)NC(C)C(O)c2ccc(OC)cc2)cc1 (stereo unspecified) | -0.3 | 4.2 | 2.5 | x | 97.7 | -4.6
CCC1=CCN(CCc2c(C)[nH]c3ccccc23)CC1 | -8.5 | 5.9 | -4.9 | x | 81.4 | u
CCc1ccc(N2C(=O)NC(=O)/C(=C\C=C\c3ccco3)C2=O)cc1 | 16.2 | -171.0 | 25.4 | 25.6 | 103.0 | 97.8*
COc1ccc(N=Nc2c(O)[nH]c(=S)[nH]c2=O)cc1 | -3.5 | -70.5 | -1.9 | 5.5 | 100.5 | 2.5
Cc1cc(C)cc(N2C(=O)NC(=O)/C(=C\C=C\c3ccco3)C2=O)c1 | x | -118.4 | x | 19.1 | 87.9 | 95.9*
O=P(CN1CCN(c2ccccc2)CC1)(N1CCCCC1)N1CCCCC1 | 4.1 | 34.2* | 1.3 | -5.6 | 96.2 | 99.2*
O=c1c2ccccc2nc(/C=C/c2ccccc2)n1-c1ccc(O)cc1 | -6.1 | -3.5 | -2.0 | 3.9 | 108.5 | -1.1
COc1ccc(OC)c(C(O)C(C)N)c1 (stereo unspecified) | -4.6 | 19.3* | -3.8 | 2.5 | 92.9 | x
CCOc1ccc(N2C(=O)/C(=C\c3cccs3)C(=O)NC2=S)cc1 | 9.0 | x | 3.5 | 4.5 | 113.6 | 20.1
COc1cc2c3cc1Oc1cc(ccc1O)C[C@@H]1c4c(cc(OC)c(O)c4Oc4ccc(cc4)C[C@H]3N(C)CC2)CCN1C | -3.3 | -2.3 | 0.8 | 10.8 | 95.2 | 23.1
CCCCN1CCC(C#N)(Nc2ccccc2)CC1 | -4.5 | 8.4 | 1.1 | -8.8 | 90.4 | -12.5
Clc1ccc(CCNCc2ccncc2)c(Cl)c1 | -3.3 | -6.1 | -0.8 | 20.9 | 100.0 | 17.3
Cc1cccc(N2C(=O)NC(=O)/C(=C/c3cc4c(cc3[N+](=O)[O-])OCO4)C2=O)c1 | 24.3 | -5.8 | 3.0 | 20.2 | 91.0 | 65.0
CN1CCN(c2ccc(N)cc2)CC1 | -8.2 | -6.1 | 1.3 | -4.6 | 92.3 | 98.7*
O=C(O)Cn1cc(/C=C2\C(=O)NC(=O)N(Cc3ccco3)C2=O)c2ccccc21 | 36.8 | -113.5 | 63.8 | 15.8 | 112.6 | 98.3*
CC(Cc1ccccc1Sc1ccccc1O)N(C)C (stereo unspecified) | 1.0 | 0.8 | -2.2 | -3.4 | 105.3 | 97.9*
CC1=NN(c2ccccc2)C(=O)C1/C=C1/C(=O)NC(=O)N(c2cc(C)cc(C)c2)C1=O (stereo unspecified) | -1.7 | -10.1 | 0.8 | 5.0 | 101.6 | 87.2*
O=c1oc2ccccc2c(O)c1[C@H]1c2ccc(O)cc2Oc2c1c(=O)oc1ccccc21 | -3.7 | -68.6 | -0.2 | 4.0 | 92.4 | 97.9*
COc1ccc2c(c1)NP(=S)(Oc1ccccc1)N2 (stereo unspecified) | 24.4 | 6.1 | 9.8 | -32.3 | 91.5 | 98.4*
Cc1cc(/C=C2/C(=O)NC(=O)N(Cc3ccco3)C2=O)c(C)n1-c1ccccc1O | 1.9 | -13.4 | 10.6 | 16.3 | 97.5 | 80.6*
ClCCN1CCN(c2ccnc3cc(Cl)ccc23)CC1 | 5.8 | 3.6 | -1.5 | 2.0 | 108.7 | -8.5
SMILES | A3G deaminase | NRP1-CendR mod | APOBEC3A inh | PfM18AAP inh | Yeast superoxide | ALR inh
S=P(Nn1cnnc1)(c1ccc(Br)cc1)c1ccc(Br)cc1 | -1.5 | -12.8 | -0.7 | 29.2* | 108.7 | -2.6
O=C1NC(=O)C(=Cc2ccccc2[N+](=O)[O-])C(=O)N1 | x | 25.4* | x | x | x | x
CC(C)CCCn1c(O)c(/C=C2/C=CC=N2)c(=O)[nH]c1=O | -2.8 | -17.5 | 2.0 | 12.6 | 91.6 | 97.5*
Cc1ccsc1CNCCc1ccc(F)cc1 | -5.1 | 6.2 | -5.0 | -3.9 | 96.9 | 4.0
CCCN1CCc2cc(O)cc3c2[C@H]1Cc1ccc(O)c(O)c1-3 | 3.7 | 5.0 | -10.4 | x | 93.8 | 98.6*
COc1cc2c(cc1O)[C@@H]1Cc3ccc(OC)c(O)c3CN1CC2 | -2.0 | 11.0 | 3.5 | x | 127.7 | 53.6
CN1C(=O)C(Cc2ccc(OCc3ccccc3)cc2)C(=O)N(C)C1=O | -0.4 | 8.6 | -1.0 | -5.5 | 102.1 | 0.0
COc1cccc(-c2nc(CS(=O)CC(=O)N3CCC4(CC3)OCCO4)c(C)o2)c1 (stereo unspecified) | -2.3 | -3.2 | -0.6 | 1.2 | 98.2 | x
CN1CCN(c2ccc(N)c(N3CCN(C)CC3)c2)CC1 | -5.8 | 5.9 | -6.7 | 29.8* | 94.0 | x
CN=C(SCc1cc2c(cc1Cl)OCO2)c1c(O)n(C)c(=O)n(C)c1=O | 3.6 | -0.5 | 4.2 | 11.0 | 92.5 | 100.5*
COc1cc2c(cc1O)C[C@H]1c3c(cc(O)c(OC)c3-2)CCN1C | -2.7 | -21.0 | 33.6 | x | 106.5 | 98.1*
CC12CCC3c4ccc(OP(=O)(N5CC5)N5CC5)cc4CCC3C1CCC2=O (stereo unspecified) | x | 26.3* | x | x | x | x
Ic1ccccc1CN[C@@H]1C2CCN(CC2)[C@@H]1C(c1ccccc1)c1ccccc1 | -1.1 | -3.2 | 4.6 | x | 98.5 | x
CC(=O)NC(Cc1ccc(N(CCCl)CCCl)cc1)C(=O)O (stereo unspecified) | 0.4 | -3.6 | 1.3 | 8.3 | 98.7 | 51.7
CCC(C)NC(=O)c1c(N)n(CC2CCCO2)c2nc3ccccc3nc12 (stereo unspecified) | -0.6 | 5.8 | 0.7 | 3.0 | 105.9 | 9.9
CCCCn1c(=O)c(C=Nc2cc([N+](=O)[O-])ccc2OC)c(O)n(CCCCl)c1=O | -10.8 | -35.9 | -5.3 | -0.8 | 153.1 | -6.9
CC(C)NC(=O)c1ccc(N2CC3CC(C2)c2cccc(=O)n2C3)c([N+](=O)[O-])c1 (stereo unspecified) | -7.6 | -14.6 | 0.6 | -8.3 | 90.0 | x
Cc1c(Br)c(=O)oc2cc(OCC(=O)N3C[C@H]4C[C@@H](C3)c3cccc(=O)n3C4)ccc12 | -5.2 | -2.7 | 1.1 | -0.9 | 97.5 | -1.1
CCN(CC)c1ccc(/C=C2\C(=O)NC(=O)N(Cc3ccco3)C2=O)cc1 | 15.4 | -128.0 | 29.5 | 11.9 | 108.0 | x
CCOP(=O)(OCC)C(O)c1ccc(OC)c(OC)c1 (stereo unspecified) | -0.3 | -0.8 | 1.6 | -5.3 | 87.7 | 98.8*
CC(=NCCN1CCOCC1)c1c(O)n(-c2ccccc2C)c(=O)[nH]c1=O | 0.5 | 0.3 | 6.9 | 0.6 | 100.8 | -4.9
CC(=O)Nc1ccc(S(=O)(=O)NC(CC(=O)N2CCC3(CC2)OCCO3)C(C)C)cc1 (stereo unspecified) | 12.4 | -15.8 | -0.4 | 3.2 | 103.7 | -2.4
CC(C)(O)/C=C/C(=O)[C@](C)(O)C1[C@H](O)C[C@@]2(C)C3CC=C4C(C[C@H](O)[C@@H](O)C4(C)C)[C@]3(C)C(=O)C[C@]12C (stereo partly specified) | -1.7 | 1.4 | 1.1 | x | 96.2 | 4.0
O=c1[nH]c(=O)n(Cc2ccccc2)c(O)c1/C=C1\C=Nc2ccccc21 | -10.5 | 18.1 | -8.0 | 8.8 | 110.2 | x
COC(=O)C1=C(c2cccc(C#N)c2)C[C@@H]2CC[C@H]1N2C(=O)NCCc1ccccc1 | -10.6 | 26.3* | 0.9 | x | 115.4 | 0.7
